IL2 activator: activates IL-2 in a cell-based reporter assay; IL-2 activation reporter assay, cell-based qHTS; stimulated with anti-CD3/CD4/CD28 beads; in transgenic mouse T cells; activation, % (series mostly up to about 46 µM); 360,000 tested, 0.065% active; in the data active means activation above about 50%; inconclusive means mostly about 30% to 49%; further: 0% is about no effect
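Unstimulated transgenic mouse T cells preincubated 60 min with compound, then stimulated with anti-CD3/anti-CD4-coated beads plus anti-CD28 for 18 h at 37 degrees C. IL-2 response read as EGFP and DsRed fluorescence by plate cytometry.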
RXFP1 antagonist: RXFP1 (human) relaxin receptor antagonism; HEK293-RXFP1, relaxin-stimulated cAMP HTRF, 30 min; active compounds read low; activity change, negative = inhibition, % at 57.5 µM; 350,000 tested, 0.59% active; AID 1259400;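 active means activity change of -60% or lower, but not beyond a set lower limit; inconclusive means change between -60% and -40%, or beyond the set limit; inactive means change above -40%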; further: on the % scale 0 is the no-effect control and ±100 the full control effect
Target sequence (Q9HBX9 whole entry, looked up): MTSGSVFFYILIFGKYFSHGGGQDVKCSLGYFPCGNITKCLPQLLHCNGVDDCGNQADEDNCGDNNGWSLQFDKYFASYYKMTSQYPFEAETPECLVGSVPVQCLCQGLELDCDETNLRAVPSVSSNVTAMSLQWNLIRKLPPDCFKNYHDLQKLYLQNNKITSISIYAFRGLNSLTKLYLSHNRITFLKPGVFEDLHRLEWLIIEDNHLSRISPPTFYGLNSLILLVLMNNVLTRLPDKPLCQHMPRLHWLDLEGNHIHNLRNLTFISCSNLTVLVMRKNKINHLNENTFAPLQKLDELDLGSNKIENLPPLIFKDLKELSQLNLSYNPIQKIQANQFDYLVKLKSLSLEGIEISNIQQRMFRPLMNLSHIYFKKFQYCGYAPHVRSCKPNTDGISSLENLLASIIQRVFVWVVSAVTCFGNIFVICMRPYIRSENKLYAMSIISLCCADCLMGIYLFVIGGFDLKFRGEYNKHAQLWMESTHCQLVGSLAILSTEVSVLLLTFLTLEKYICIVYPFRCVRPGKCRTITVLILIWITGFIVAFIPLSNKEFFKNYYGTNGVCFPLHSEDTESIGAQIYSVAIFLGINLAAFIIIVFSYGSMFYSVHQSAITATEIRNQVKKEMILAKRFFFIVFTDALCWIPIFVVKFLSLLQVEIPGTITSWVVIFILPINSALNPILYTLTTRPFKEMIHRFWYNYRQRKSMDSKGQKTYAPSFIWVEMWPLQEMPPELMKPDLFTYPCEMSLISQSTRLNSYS
NPSR antag: blocks cAMP signaling of the human neuropeptide S receptor | 220,000 tested, 1% active | Potency, µM (series often up to 38.3 µM), inactives show at the top dose activity change, negative = inhibition, actives largely listed as inhibitors | AID 1461 | CHO-NPSR cells, cAMP TR-FRET, antagonist mode; further: potency means the concentration at half of the fitted maximal effect; on the % scale 0 is the no-effect control and ±100 the full control effect; nearly all actives have a fitted effect of over 50% in size
BRCA1 expr up: activators of BRCA1 expression; Potency, µM (doses to about 46.1 µM), for the others: at the highest dose activation, most hits filed as activators; MCF7-BRCA1-FFLuc reporter, luminescence, 48 h; response scale: scaled: vehicle 0%, 10 µM genistein 100%; 380,000 tested, 1.1% active; AID 624202; further: potency means the concentration at half of the fitted maximal effect; nearly all actives have a fitted effect of over 80% in size
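Using MCF7 cells harboring a BRCA1 firefly luciferase reporter, plated 2 h before compound pinning, the screen measured luminescence after 48 h incubation. Responses were normalized to DMSO and 10 microM genistein, then fitted for concentration-effect.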
RXFP1 agonist: agonists of human relaxin receptor RXFP1; 370,000 tested, 0.3% active; Potency, µM (doses to about 57.5 µM), for the others: top-dose activation, actives largely listed as activators; AID 2676; HEK293T-RXFP1 cAMP TR-FRET, 30 min; response scale: percent of porcine relaxin response, buffer zero; Q9HBX9; further: potency means the concentration at half of the fitted maximal effect; on the % scale 0 is the no-effect control and ±100 the full control effect; nearly all actives have a fitted effect of over 60% in size
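cAMP rise read by TR-FRET after 30 min, 37C compound exposure (up to 58 uM) in RXFP1-transfected HEK293 cells with Ro 20174 present. EC50 from Hill-equation fits, with 29 nM porcine relaxin as 100% and buffer as basal.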
Giardia kill: Giardia lamblia killing; activity change, % at 7.66 µM, hits read low; AID 540267; 340,000 tested, 0.15% active; Giardia lamblia trophozoite viability; in the data active means activity change below about -80%; inconclusive means between about -30% and that limit;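 further: parasites exposed to compound for two days anaerobically before the ATP read; on the % scale 0 is the no-effect control and ±100 the full control effect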
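Trophozoite viability was measured as ATP-dependent luminescence, read 15-30 min after reagent addition. Before that, parasites at 100 cells/well were exposed to compounds for 48 h, anaerobically, at 37 deg C.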
The depositor's hits bear a star; [ ] = dose if it differs, or a comment. A selection: hits, their analogues and other compounds. The true share with any hit is near 1.9%. Unless noted, the call rests on the fitted dose curve; in most records, active means well fitted curve in the direction sought with a large enough effect; inconclusive means small, poorly fitted or top-dose-only effect, or another doubt; inactive means no such curve, though single readings can be large; an effect the other way counts as inactive or inconclusive.

Screening CCc1ccc2occ(CC(=O)Nc3ccc(OC)c(Cl)c3)c2c1 returned RXFP1 antagonist -13, BRCA1 expr up 12%, RXFP1 agonist -1% and Giardia kill -4.
For Nc1ccc(-c2nnc(-c3ccc(N)cc3)o2)cc1 the results were IL2 activator -3, RXFP1 antagonist 2, BRCA1 expr up 5.6µM*, RXFP1 agonist 16% and Giardia kill -20.
Screening O=C(/C=C/c1ccc2c(c1)OCO2)N1CCCCC1 returned IL2 activator 1, RXFP1 antagonist 7, BRCA1 expr up 3.5µM*, RXFP1 agonist 2% and Giardia kill -2.
Screening COc1ccc2c(c1)C=C/C2=C\c1ccc(N(C)C)cc1 returned BRCA1 expr up 4%.
For CCCCOc1ccc(C(=O)NC)cc1 the results were IL2 activator 1, RXFP1 antagonist 5, NPSR antag 0%[46.1 µM], BRCA1 expr up 49%, RXFP1 agonist 1% and Giardia kill -1.
For CCCCCCOc1ccc(C2C(=O)N(C3CCCCC3)CC(=O)N2CCC)cc1 (configuration not stated) the results were RXFP1 antagonist -69* and RXFP1 agonist 0%.
Screening COc1ccc(N2C(=O)c3ccccc3C2=O)cc1 returned IL2 activator 2, RXFP1 antagonist -23, NPSR antag 7%, BRCA1 expr up -12%, RXFP1 agonist 0% and Giardia kill 1.
Screening CO[C@@]1(NC(=O)CSC[C@@H](N)C(=O)O)C(=O)N2C(C(=O)O)=C(CSc3nnnn3C)CS[C@@H]21 returned RXFP1 antagonist 6.
`CC(C)C(O)(c1ccccc1)C(CN1CCOCC1)c1ccccc1` (configuration not stated) gave IL2 activator -1, RXFP1 antagonist -12, BRCA1 expr up -10%, RXFP1 agonist 2% and Giardia kill -10.
Screening O=C(Nc1ccc(F)cc1F)c1ccc(-n2cnc3cccnc32)cc1 returned BRCA1 expr up 11% and RXFP1 agonist 1%.
For COc1ccc(Nc2oc(-c3cccs3)nc2C#N)cc1 the results were IL2 activator -1, RXFP1 antagonist -10, NPSR antag inconclusive, BRCA1 expr up 1.4µM*, RXFP1 agonist 0% and Giardia kill 12.
CCOc1ccc(C(=O)Nc2ccc3nc(N4CCN(CC)CC4)cc(C)c3c2)cc1 was read as IL2 activator 0, RXFP1 antagonist 20, BRCA1 expr up -15%, RXFP1 agonist -2% and Giardia kill 4.
`CC(=C(CCOC(=O)C(C)C)SSC(CCOC(=O)C(C)C)=C(C)N(C=O)Cc1cnc(C)nc1N)N(C=O)Cc1cnc(C)nc1N` gave RXFP1 antagonist -10.
Screening COc1ccc(/C(N)=N/OC(=O)C2CCCCC2)cc1 returned IL2 activator -4, RXFP1 antagonist -1, BRCA1 expr up inconclusive, RXFP1 agonist 4% and Giardia kill 8.
For COc1cc(OC)cc(C(=O)Nc2ccc3oc(-c4cccc5c(Br)cccc45)nc3c2)c1 the results were RXFP1 antagonist 5 and RXFP1 agonist 17%.
Screening CC(C)(C)C1CCC(=O)N(CCOc2ccccc2)CC1 (configuration not stated) returned IL2 activator 0, BRCA1 expr up 13µM*, RXFP1 agonist -1% and Giardia kill -3.
`Cc1ccc(S(=O)(=O)Oc2cccc(/C=N/n3cnnc3)c2)cc1` gave IL2 activator -4, NPSR antag -4%, BRCA1 expr up -35%, RXFP1 agonist 0% and Giardia kill 17.
For N=C1S/C(=C\c2ccco2)C(=O)N1c1ccc2c(c1)OCO2 the results were IL2 activator 1, RXFP1 antagonist inconclusive, NPSR antag -13%, BRCA1 expr up 42%, RXFP1 agonist 1% and Giardia kill -21.
For Cc1ccc(NC(=O)c2cc(C)on2)cc1 the results were IL2 activator 0, RXFP1 antagonist 4, NPSR antag -25%[46.1 µM], BRCA1 expr up 5µM*, RXFP1 agonist 2% and Giardia kill -9.
Cc1ccc(C)c(NC(=O)N2CCCCCC2)c1 was read as IL2 activator -4, RXFP1 antagonist -2, BRCA1 expr up 24%, RXFP1 agonist 4% and Giardia kill 19.
For CC(C)CCCC(C)NCCC(C)C (configuration not stated) the results were RXFP1 antagonist 4.
Cc1cc(C(=O)CN2C(=O)NC3(CCCCC3C)C2=O)c(C)n1Cc1cccs1 (configuration not stated) was read as IL2 activator -2, NPSR antag -16%, BRCA1 expr up 4.5µM*, RXFP1 agonist 4% and Giardia kill -28.
COc1ccc(C2Nc3ccccc3C(=O)N2Cc2ccccc2)cc1COc1ccc([N+](=O)[O-])c(C)c1 (configuration not stated) was read as BRCA1 expr up 0% and Giardia kill 27.
Screening COc1cc(/C=C/c2ccc3cccc(O)c3n2)ccc1O returned IL2 activator 0, RXFP1 antagonist 1, BRCA1 expr up 11µM*, RXFP1 agonist -3% and Giardia kill 13.
O=C(NCCc1ccccc1)c1ccc(Cl)c([N+](=O)[O-])c1 was read as IL2 activator -1, RXFP1 antagonist -1, NPSR antag 2%[46.1 µM], BRCA1 expr up 4µM*, RXFP1 agonist 1% and Giardia kill -11.
Screening CCOC(=O)N1CCN(C(=O)c2ccc3c(c2)sc2nc(-c4ccccc4)cn23)CC1 returned IL2 activator 0, RXFP1 antagonist 0, NPSR antag -11%[46.1 µM], BRCA1 expr up 10µM*, RXFP1 agonist 3% and Giardia kill 15.
Cc1nc2c(C)cccc2cc1C(=O)N/N=C/c1ccc(O)cc1 was read as IL2 activator 2, RXFP1 antagonist 16, NPSR antag -5%, BRCA1 expr up -63%, RXFP1 agonist 2% and Giardia kill 23.
For Cc1ccc(C(=O)CSc2nsc(C)c2C#N)cc1 the results were IL2 activator 1, RXFP1 antagonist 1, NPSR antag -16%[46.1 µM], BRCA1 expr up 6.3µM*, RXFP1 agonist 2% and Giardia kill -23.
`Cc1ccc2oc3c(c(=O)c2c1)C(c1cccc(O)c1)N(c1ccccn1)C3=O` (configuration not stated) gave IL2 activator 1, RXFP1 antagonist inconclusive, NPSR antag 10µM*, BRCA1 expr up -15%, RXFP1 agonist 0% and Giardia kill -14.
For CCCn1c(/C=C/c2cc[n+](C)cc2)nc2ccccc21 the results were IL2 activator 1, RXFP1 antagonist 16, BRCA1 expr up 24%, RXFP1 agonist 20µM* and Giardia kill 26.
Screening Cc1ccc2c(c1)NC(=O)CC(c1ccccc1)=N2 returned IL2 activator 0, RXFP1 antagonist 5, NPSR antag 8%[46.1 µM], BRCA1 expr up 10µM*, RXFP1 agonist 2% and Giardia kill -6.
COc1ccc(-c2nc(-c3ccccn3)no2)cc1 was read as IL2 activator -3, RXFP1 antagonist -5, NPSR antag -8%, BRCA1 expr up -101%, RXFP1 agonist 27% and Giardia kill -81*.
O=C(Nc1ccc2nc(SCC(=O)N3CCCC3)sc2c1)c1cccc(F)c1 was read as RXFP1 antagonist -101* and RXFP1 agonist 6%.
